According to publication PMC5540273 (PLoS ONE, 2017):

Test system: T1, SNARK
T1 construct: gene NUAK2
Details: concentration: 1 μM, replicates: in singlicate; n = 1
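Note: KINOMEscan kinase panel screen.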

SMILES	%Inh [%]
[2H]C([2H])(c1cccc(C(F)(F)F)c1C)n1ccn2c(=O)nc(N3CCOCC3)cc12 [GSK2336394]	0
N#Cc1c(N2CCOCC2)sc(-c2ccn[nH]2)c1-c1ccc(Cl)cc1	5
CN(C1=C(c2ccccc2)C(=O)NC1=O)c1ccccc1 [SB-334860]	23
Cc1cn2c(=O)cc(N3CCOCC3)nc2n1Cc1cccc(Cl)c1Cl [GSK2334006]	0
Fc1ccc(-c2ncn(CCCN3CCOCC3)c2-c2cccnc2)cc1 [SB-211743]	0
O=c1cc(N2CCOCC2)nc2n(Cc3cccc(F)c3)ccn12 [GSK2297430]	0
O=C(Nc1cccc(-c2nn3ncccc3c2-c2ccnc(Nc3cccc(C(F)(F)F)c3)n2)c1)c1c(F)cccc1F [GSK299495]	0
Cc1c2ccc(N(C)c3ccnc(Nc4cccc(S(N)(=O)=O)c4)n3)cc2nn1Cc1ccccc1.Cl.Cl [GW787226]	0
O=C(Nc1n[nH]c2cc(-c3cccc(F)c3)ccc12)C1CC1 [SB-735464]	0
CCCCCc1nc2c(N)ncnc2n1CCCCC [SKF-97255]	0
Cc1ccc(C(=O)NCC(N)=O)cc1-n1c(C)cc(OCc2ccc(F)cc2F)c(Br)c1=O	0
NCC(NC(=O)c1cc(-c2cn[nH]c2)c(-c2ccnc3[nH]ccc23)s1)c1ccccc1.O=C(O)C(F)(F)F.O=C(O)C(F)(F)F (stereo not drawn) [GSK1325775]	92.2
COc1ccc(Nc2nccc(N3CCC(NC(=O)Nc4cccc(C(C)=O)c4)C3)n2)cc1 (stereo not drawn) [GSK1379731]	0
COCCNC(=O)c1ccc(-c2cc(C(=O)NC3CC3)cc(F)c2C)cc1 [GW868318]	16
COC(=O)Nc1nc2cc(Oc3ccc(NC(=O)Nc4cc(F)ccc4F)cc3)ccc2[nH]1.Cl [GW701424]	0
O=C(c1ccc(-c2cc(-c3c[nH]nc3-c3ccccn3)ccn2)cc1)N1CCOCC1 [GW812171]	16
NS(=O)(=O)c1cccc(-c2ccc3nccc(-c4cccc(S(N)(=O)=O)c4)c3c2)c1 [GW867253]	0
CN1c2ccc(CNc3ccc(F)cc3)cc2-c2c(cnn2C)S1(=O)=O	0

SMILES	%Inh [%]
O=c1cc(N2CCOCC2)nc2n(Cc3cccc(C(F)(F)F)c3)ccn12 [GSK2297543]	0
Nc1nccc(-c2c(-c3ccc(F)cc3)ncn2C2CCN(CC(F)(F)F)CC2)n1 [SB-236560]	0
O=c1cc(N2CCOCC2)nc2n(Cc3cccc(Cl)c3Cl)c(C3CC3)nn12 [GSK2358994]	0
Fc1ccc(-c2ncn(CCCN3CCOCC3)c2-c2ccccn2)cc1 [SB-211742]	0
CC(C)Oc1ccc2c(-c3ccnc(Nc4ccc(N5CCN(C)CC5)cc4)n3)cnn2n1 [GW696155]	99.6
COc1ccc(COc2cc(-n3cnc4ccccc43)sc2C(N)=O)cc1 [GSK1024304]	2
C[C@@H](Oc1cc(-n2cnc3ccc(NC(=O)NC(C)(C)C)cc32)sc1C(N)=O)c1ccccc1Cl [GSK346294]	21
Cl.Nc1ncnc2occ(-c3ccc(NC(=O)Nc4cc(C(F)(F)F)ccc4F)cc3)c12 [SB-707548]	0
COc1cc2c(cc1OCCN1CCN(C)CC1)ncc1c3ccc(C#N)cc3[nH]c21	97.1
O=C(NCCNc1ccnc(Nc2ccc(F)cc2)n1)Nc1ccccc1F [GSK1379880]	0
O=C(NCCNc1ccnc(Nc2ccc(F)cc2)n1)c1cc2ccccc2s1 [GSK1379874]	0
COc1cc2ncn(-c3cc(OCc4sccc4Cl)c(C(N)=O)s3)c2cc1OC [GSK448459]	80
Cc1cccc(-c2nc(-c3ccc(S(C)(=O)=O)cc3)sc2-c2ccncc2)c1	2
CCc1nc(-c2cccc(C)c2)c(-c2ccnc(NCc3ccccc3)c2)s1	0
c1ccc(-c2cc(-c3c[nH]nc3-c3ccccn3)ccn2)cc1 [GW576604]	0
COc1cc(Nc2nccc(N3CCC(NC(=O)c4cccc(NC(C)=O)c4)C3)n2)cc(OC)c1OC (stereo not drawn) [GSK1379754]	57
Cn1ccc2ncnc(Oc3ccc(NC(=O)Nc4ccncc4)c(Cl)c3)c21	0
Cl.Oc1cccc(Nc2ccnc3cc(-c4ccncc4)ccc23)c1 [GW494601]	12

Test system: SNRK
Details: concentration: 1 μM, replicates: in singlicate; n = 1

SMILES	%Inh [%]
[2H]C([2H])(c1cccc(C(F)(F)F)c1C)n1ccn2c(=O)nc(N3CCOCC3)cc12 [GSK2336394]	0
N#Cc1c(N2CCOCC2)sc(-c2ccn[nH]2)c1-c1ccc(Cl)cc1	12
CN(C1=C(c2ccccc2)C(=O)NC1=O)c1ccccc1 [SB-334860]	0
Cc1cn2c(=O)cc(N3CCOCC3)nc2n1Cc1cccc(Cl)c1Cl [GSK2334006]	1
Fc1ccc(-c2ncn(CCCN3CCOCC3)c2-c2cccnc2)cc1 [SB-211743]	0
O=c1cc(N2CCOCC2)nc2n(Cc3cccc(F)c3)ccn12 [GSK2297430]	0
O=C(Nc1cccc(-c2nn3ncccc3c2-c2ccnc(Nc3cccc(C(F)(F)F)c3)n2)c1)c1c(F)cccc1F [GSK299495]	0
Cc1c2ccc(N(C)c3ccnc(Nc4cccc(S(N)(=O)=O)c4)n3)cc2nn1Cc1ccccc1.Cl.Cl [GW787226]	0
O=C(Nc1n[nH]c2cc(-c3cccc(F)c3)ccc12)C1CC1 [SB-735464]	0
CCCCCc1nc2c(N)ncnc2n1CCCCC [SKF-97255]	0
Cc1ccc(C(=O)NCC(N)=O)cc1-n1c(C)cc(OCc2ccc(F)cc2F)c(Br)c1=O	15
NCC(NC(=O)c1cc(-c2cn[nH]c2)c(-c2ccnc3[nH]ccc23)s1)c1ccccc1.O=C(O)C(F)(F)F.O=C(O)C(F)(F)F (stereo not drawn) [GSK1325775]	0
COc1ccc(Nc2nccc(N3CCC(NC(=O)Nc4cccc(C(C)=O)c4)C3)n2)cc1 (stereo not drawn) [GSK1379731]	0
COCCNC(=O)c1ccc(-c2cc(C(=O)NC3CC3)cc(F)c2C)cc1 [GW868318]	16
COC(=O)Nc1nc2cc(Oc3ccc(NC(=O)Nc4cc(F)ccc4F)cc3)ccc2[nH]1.Cl [GW701424]	0
O=C(c1ccc(-c2cc(-c3c[nH]nc3-c3ccccn3)ccn2)cc1)N1CCOCC1 [GW812171]	10
NS(=O)(=O)c1cccc(-c2ccc3nccc(-c4cccc(S(N)(=O)=O)c4)c3c2)c1 [GW867253]	0
CN1c2ccc(CNc3ccc(F)cc3)cc2-c2c(cnn2C)S1(=O)=O	0

SMILES	%Inh [%]
O=c1cc(N2CCOCC2)nc2n(Cc3cccc(C(F)(F)F)c3)ccn12 [GSK2297543]	0
Nc1nccc(-c2c(-c3ccc(F)cc3)ncn2C2CCN(CC(F)(F)F)CC2)n1 [SB-236560]	16
O=c1cc(N2CCOCC2)nc2n(Cc3cccc(Cl)c3Cl)c(C3CC3)nn12 [GSK2358994]	0
Fc1ccc(-c2ncn(CCCN3CCOCC3)c2-c2ccccn2)cc1 [SB-211742]	0
CC(C)Oc1ccc2c(-c3ccnc(Nc4ccc(N5CCN(C)CC5)cc4)n3)cnn2n1 [GW696155]	23
COc1ccc(COc2cc(-n3cnc4ccccc43)sc2C(N)=O)cc1 [GSK1024304]	0
C[C@@H](Oc1cc(-n2cnc3ccc(NC(=O)NC(C)(C)C)cc32)sc1C(N)=O)c1ccccc1Cl [GSK346294]	0
Cl.Nc1ncnc2occ(-c3ccc(NC(=O)Nc4cc(C(F)(F)F)ccc4F)cc3)c12 [SB-707548]	0
COc1cc2c(cc1OCCN1CCN(C)CC1)ncc1c3ccc(C#N)cc3[nH]c21	27
O=C(NCCNc1ccnc(Nc2ccc(F)cc2)n1)Nc1ccccc1F [GSK1379880]	0
O=C(NCCNc1ccnc(Nc2ccc(F)cc2)n1)c1cc2ccccc2s1 [GSK1379874]	0
COc1cc2ncn(-c3cc(OCc4sccc4Cl)c(C(N)=O)s3)c2cc1OC [GSK448459]	0
Cc1cccc(-c2nc(-c3ccc(S(C)(=O)=O)cc3)sc2-c2ccncc2)c1	17
CCc1nc(-c2cccc(C)c2)c(-c2ccnc(NCc3ccccc3)c2)s1	0
c1ccc(-c2cc(-c3c[nH]nc3-c3ccccn3)ccn2)cc1 [GW576604]	0
COc1cc(Nc2nccc(N3CCC(NC(=O)c4cccc(NC(C)=O)c4)C3)n2)cc(OC)c1OC (stereo not drawn) [GSK1379754]	0
Cn1ccc2ncnc(Oc3ccc(NC(=O)Nc4ccncc4)c(Cl)c3)c21	0
Cl.Oc1cccc(Nc2ccnc3cc(-c4ccncc4)ccc23)c1 [GW494601]	0
